Compound activity: PubChem, several laboratories
Shown are actives, neighbours in structure and some others; about 3.2% of the full set was active somewhere.
FBA Mtb inh: inhibits M. tuberculosis FBA enzyme | P9WQA3 | purified M. tuberculosis FBA, fluorescence read-out | inhibition, % at 1 µM | 360,000 compounds, 2.3% hits; in the data active = inhibition above about 27%;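 note: 0% = vehicle and 100% = reference inhibitor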
Target sequence (P9WQA3 whole entry, looked up): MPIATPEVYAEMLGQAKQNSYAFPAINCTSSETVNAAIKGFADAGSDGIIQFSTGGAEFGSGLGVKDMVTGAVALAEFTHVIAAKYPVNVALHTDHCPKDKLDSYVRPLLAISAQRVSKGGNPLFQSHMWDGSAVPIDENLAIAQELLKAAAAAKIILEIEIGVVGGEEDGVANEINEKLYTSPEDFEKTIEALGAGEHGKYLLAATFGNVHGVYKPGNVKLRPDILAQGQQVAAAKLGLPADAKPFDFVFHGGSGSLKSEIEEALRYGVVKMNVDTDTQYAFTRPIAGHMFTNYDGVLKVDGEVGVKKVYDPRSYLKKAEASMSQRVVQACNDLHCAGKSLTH
GDH-TPI counter-1: counter-screen for M. tuberculosis FBA inhibitors: GDH-TPI coupled enzymes | inhibition, % at 4.8 µM | GDH-TPI coupled enzyme counterscreen, NADH absorbance | 360,000 compounds, 1.2% hits; in the data active = inhibition above about 30%;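 note: 0% = DMSO wells and 100% = wells lacking the enzyme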
PrPC surface inh: inhibitors of human cell surface prion protein PrPC; P04156; TR-FRET read-out; inhibition, % at 13.8 µM; 370,000 compounds, 0.43% hits; AID 720596; in the data active = inhibition above about 24%; note: 0% = median of the test wells and 100% = reference compound wells
TcdB inh: TcdB glycohydrolase inhibition; P18177; TcdB glycohydrolase enzymatic assay, plate reader; inhibition, % at 9.99 µM; 350,000 compounds, 0.24% hits; AID 652162
Yp Topo-I inh: inhibitors of Yersinia pestis topoisomerase I; Y. pestis Topo-I cleavage product accumulation, plate reader; activity, % at 10 µM; 360,000 compounds, 0.064% hits; AID 504884; in the data active = activity above about 50%, passing the limit was not always enough
Mtb FBA inh conf: Mtb FBA inhibition, confirmed; shares compounds with FBA Mtb inh; purified M. tuberculosis FBA, fluorescence read-out; inhibition, % at 1 µM; 5,600 compounds, 78% hits; AID 651616; in the data active = inhibition above about 27%;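 note: 0% = vehicle wells and 100% = reference inhibitor wells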
GDH-TPI counter-2: counter-screen for M. tuberculosis FBA inhibitors: GDH-TPI coupled enzyme inhibition; shares compounds with FBA Mtb inh; GDH-TPI coupled enzyme counterscreen, fluorescence; inhibition, % at 1 µM; 5,600 compounds, 81% hits
GDH-TPI dose: inhibits GDH-TPI coupling enzymes in dose response | shares compounds with FBA Mtb inh | GDH-TPI coupled enzyme assay, fluorescence, artifact counterscreen | IC50, µM | 170 compounds, 79% hits | AID 652145; call rule not given here
Active calls of the source: *. Cut-off read from the data, not from the text of the source, unless noted: active = inhibition above about 10%; inactive = the rest.

Results for CCOC(=O)C1=C(C)NC(C)=C(C(=O)OCC)C1c1cn(-c2ccccc2)nc1-c1ccco1 ?
FBA Mtb inh: 60.9*; GDH-TPI counter-1: 4.1; PrPC surface inh: 0.8; Yp Topo-I inh: 15.8; Mtb FBA inh conf: 3.2; GDH-TPI counter-2: -5.6

Results for CS(=O)(=O)c1ccc2c(c1)sc1nc(=O)c(/C=C3/C=CC(=O)C(O)=C3)c(N)n12 ?
FBA Mtb inh: 5.9; GDH-TPI counter-1: 17.3; PrPC surface inh: 3.4; TcdB inh: -1.3; Yp Topo-I inh: 4.4

How did CCNC(=O)[C@@H]1[C@@H](CO)[C@@H]2Cn3c(ccc(-c4cccnc4)c3=O)[C@H]1N2Cc1ccccc1 do in these assays?
TcdB inh: 0.7

Results for COc1ccc(NC(=O)Nc2ccc3c(c2)CC(=O)N([C@H](C)CO)C[C@H](C)[C@@H](CN(C)CC2CCCCC2)O3)cc1 ?
TcdB inh: -1.1

What do the screens show for `O=C(Nc1cccc(Cl)c1)Nc1ccccc1C(=O)O`?
FBA Mtb inh: 78.8*; GDH-TPI counter-1: 20.2; PrPC surface inh: 1.6; TcdB inh: 4.3; Yp Topo-I inh: -0.1; Mtb FBA inh conf: active; GDH-TPI counter-2: 194.9*

How did Cc1ccc2nc(-c3cccc(N)c3)oc2c1 do in these assays?
FBA Mtb inh: 92.7*; GDH-TPI counter-1: 12.6; PrPC surface inh: -3.4; TcdB inh: 0.5; Yp Topo-I inh: 3.0; Mtb FBA inh conf: 14.3; GDH-TPI counter-2: -0.2; GDH-TPI dose: 0.953*

What do the screens show for `C[C@@H]1CN([C@H](C)CO)C(=O)c2cc(-c3cncnc3)cnc2O[C@@H]1CN(C)C(=O)Cc1ccccc1`?
TcdB inh: 0.1

How did COc1ccc(C2/C(=C(/O)c3ccccc3)C(=O)C(=O)N2c2ccccn2)cc1 (stereo unspecified) do in these assays?
FBA Mtb inh: 1.1; GDH-TPI counter-1: 10.8; PrPC surface inh: 1.1; TcdB inh: 0.8; Yp Topo-I inh: -2.8

How did CCOc1cccc(-c2cnc3cccnn23)c1 do in these assays?
FBA Mtb inh: 72.7*; GDH-TPI counter-1: 16.4; PrPC surface inh: -9.7; TcdB inh: 0.3; Yp Topo-I inh: 2.9; Mtb FBA inh conf: -2.5; GDH-TPI counter-2: -6.2

How did CN(C)C(=O)c1ccc(-c2ccc([C@@H]3[C@H](CO)N4CCCCN(CC5CC5)C[C@@H]34)cc2)cc1 do in these assays?
TcdB inh: -0.1

Results for CC(=O)c1ccc(S(=O)(=O)N2CCCC(N(C)CCc3ccccn3)C2)cc1 (stereo unspecified) ?
FBA Mtb inh: 75.7*; GDH-TPI counter-1: -0.9; PrPC surface inh: -0.2; TcdB inh: 2.1; Yp Topo-I inh: 6.7; Mtb FBA inh conf: -2.5; GDH-TPI counter-2: -5.1

How did CC(C)NC(=O)N(C)C[C@@H]1Oc2ncc(-c3ccccc3F)cc2C(=O)N([C@@H](C)CO)C[C@H]1C do in these assays?
TcdB inh: -1.5

How did CO[C@@H]1CN(C)C(=O)c2ccc(NC(=O)C3CCCCC3)cc2OC[C@@H](C)N(Cc2nccs2)C[C@H]1C do in these assays?
TcdB inh: 0.0

What do the screens show for `O=C(c1ccc2nc3ccc(Cl)cc3c(=O)n2c1)N1CCOCC1`?
FBA Mtb inh: 92.9*; GDH-TPI counter-1: 13.4; PrPC surface inh: -7.6; TcdB inh: -0.2; Yp Topo-I inh: 0.6; Mtb FBA inh conf: active; GDH-TPI counter-2: active

Results for CS(=O)(=O)NN1C(=O)c2ccccc2NC1c1ccccc1 (stereo unspecified) ?
FBA Mtb inh: 34.0*; GDH-TPI counter-1: 4.5; PrPC surface inh: -4.6; TcdB inh: 0.6; Yp Topo-I inh: 12.8; Mtb FBA inh conf: 12.9; GDH-TPI counter-2: -4.1; GDH-TPI dose: 5.37*

What do the screens show for `CO[C@@H]1CN(C)C(=O)c2ccc(NS(=O)(=O)CC(F)(F)F)cc2OC[C@H](C)N(Cc2cccnc2)C[C@H]1C`?
TcdB inh: -1.0

How did FC(F)(F)c1cc(-c2ccccc2)nc2ncnn12 do in these assays?
FBA Mtb inh: 34.0*; GDH-TPI counter-1: 0.6; PrPC surface inh: 2.4; TcdB inh: 0.7; Yp Topo-I inh: -0.5; Mtb FBA inh conf: 0.4; GDH-TPI counter-2: -3.0

How did CN(C)C(=O)C[C@@H]1C[C@H]2c3cc(NC(=O)Nc4ccc(C(F)(F)F)cc4)ccc3O[C@H]2[C@@H](CO)O1 do in these assays?
TcdB inh: 0.5

How did COc1ccc(-c2coc3c(CN4CCOCC4)c(O)ccc3c2=O)cc1 do in these assays?
FBA Mtb inh: 41.0*; GDH-TPI counter-1: 8.1; PrPC surface inh: 8.1; TcdB inh: -0.3; Yp Topo-I inh: -13.1; Mtb FBA inh conf: 63.1*; GDH-TPI counter-2: 50.3*

What do the screens show for `O=C(N/N=C/c1ccc(O)c(O)c1)c1ccc(-n2cnnn2)cc1`?
FBA Mtb inh: 52.1*; GDH-TPI counter-1: 25.4; PrPC surface inh: -11.1; TcdB inh: -1.2; Yp Topo-I inh: 2.5; Mtb FBA inh conf: 51.8*; GDH-TPI counter-2: 52.4*

How did Cc1ccc(NC(=O)Nn2cnnc2)cc1 do in these assays?
FBA Mtb inh: 5.1; GDH-TPI counter-1: 1.7; PrPC surface inh: 4.9; TcdB inh: 0.8; Yp Topo-I inh: 8.0

Results for CNc1ccc(-c2cc(OC)ccc2OC)cn1 ?
FBA Mtb inh: 97.6*; GDH-TPI counter-1: 9.3; PrPC surface inh: 5.8; TcdB inh: -3.0; Yp Topo-I inh: -4.2; Mtb FBA inh conf: active; GDH-TPI counter-2: 155.1*

What do the screens show for `N#Cc1ccc(-c2ccc3c(c2)OCO3)nc1SCC(=O)OCc1ccccc1`?
FBA Mtb inh: 60.3*; GDH-TPI counter-1: 4.6; PrPC surface inh: -1.4; Yp Topo-I inh: -5.3; Mtb FBA inh conf: 67.0*; GDH-TPI counter-2: 43.7*

Results for Cc1cc(C[n+]2ccccc2)c2nsnc2c1 ?
FBA Mtb inh: 30.9*; GDH-TPI counter-1: 11.2; PrPC surface inh: -17.4; Yp Topo-I inh: 0.7; Mtb FBA inh conf: 96.5*; GDH-TPI counter-2: 71.6*

How did CC(Oc1ccc2ccc(=O)oc2c1)C(=O)N1CCOCC1 (stereo unspecified) do in these assays?
FBA Mtb inh: 41.7*; GDH-TPI counter-1: 0.3; PrPC surface inh: 3.6; TcdB inh: -9.4; Yp Topo-I inh: -4.5; Mtb FBA inh conf: 155.1*; GDH-TPI counter-2: 122.3*

How did Cn1ccc2c(-c3ccc(C(N)=O)cc3)cc3c(c21)C1CCC3C1 (stereo unspecified) do in these assays?
FBA Mtb inh: 53.2*; PrPC surface inh: 6.9; TcdB inh: 1.8; Mtb FBA inh conf: 112.5*; GDH-TPI counter-2: 103.1*

Results for C[C@H]1CN([C@@H](C)CO)C(=O)c2cc(-c3ccccc3)cnc2O[C@@H]1CN(C)Cc1cccnc1 ?
TcdB inh: 0.5

What do the screens show for `C[C@@H]1CCCCO[C@H](CN(C)C(=O)Nc2ccc3c(c2)OCO3)[C@H](C)CN([C@H](C)CO)C(=O)c2cc(NC(=O)c3ccncc3)ccc2O1`?
TcdB inh: -0.6

What do the screens show for `COc1ccccc1N(C(=O)c1snc(C(N)=O)c1N)C(C(=O)NC1CCCCC1)c1cccc(OC)c1OC` (stereo unspecified)?
FBA Mtb inh: 10.8; GDH-TPI counter-1: 16.1; PrPC surface inh: 5.9; TcdB inh: 0.2; Yp Topo-I inh: 33.1
